Source: PubChem BioAssay AID1851 (National Center for Advancing Translational Sciences (NCATS), 2009)
Screen size: about 16,000 compounds; about 2,600 (16%) were called active. Inconclusive results (about 20%) are left out. Only a sample is shown. A number with no mark means an inactive call. Calls come from the whole dose curve; as a rule, active = well fitted curve in the direction sought with a large enough effect; inconclusive = small, poorly fitted or top-dose-only effect, or effect the other way; inactive = no such curve, though single readings can be large or run the other way.

target: Cytochrome P450 2D6 (Homo sapiens) (UniProt P10635); assay: Cytochrome panel assay with activity outcomes; conditions: recombinant CYP, pro-luciferin dealkylation, luminescence, p450-cyp2d6; series mostly up to 57.1 µM; activity, negative = inhibition: at the top concentration
% is set by controls: 0 for no effect and ±100 for the full control effect.

Chain of Cytochrome P450 2D6 (Homo sapiens) (P10635 whole entry, looked up): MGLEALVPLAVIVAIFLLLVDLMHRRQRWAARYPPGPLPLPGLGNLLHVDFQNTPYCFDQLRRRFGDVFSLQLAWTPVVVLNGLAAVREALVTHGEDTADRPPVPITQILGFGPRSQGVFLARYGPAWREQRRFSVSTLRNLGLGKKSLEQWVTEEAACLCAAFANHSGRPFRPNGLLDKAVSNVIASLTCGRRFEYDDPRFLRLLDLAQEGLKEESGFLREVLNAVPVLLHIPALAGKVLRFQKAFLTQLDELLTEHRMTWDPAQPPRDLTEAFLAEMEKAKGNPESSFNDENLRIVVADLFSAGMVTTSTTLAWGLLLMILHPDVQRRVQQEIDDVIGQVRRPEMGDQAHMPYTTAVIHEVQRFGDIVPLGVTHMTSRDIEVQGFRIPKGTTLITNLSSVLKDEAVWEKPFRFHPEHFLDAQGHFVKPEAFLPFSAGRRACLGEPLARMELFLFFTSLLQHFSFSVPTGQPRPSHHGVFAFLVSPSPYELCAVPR

Row | SMILES | activity, negative = inhibition | AC50
1 | c1cncc(-c2cncnc2NC2CCNCC2)c1 | -6.86% | –
2 | C=CCNC(=O)CC(=O)N/N=C/c1cccc(Br)c1 | -2.86% | –
3 | O=C1C2ON(c3ccccc3)C(c3ccncc3)C2C(=O)N1c1ccccc1 (stereo not given) | 17.4% | –
4 | CN1CCN(c2nc3c(c(=O)n(C)c(=O)n3C)n2C)CC1 | 6.17% [at 11.4 µM] | –
5 | CN1CCN(C(=O)c2ccc(COc3ccc(C(C)(C)C)cc3)o2)CC1 | – | 4.47 µM (active)
6 | CN1CCN(/C=N/C2=C(C#N)C(c3ccccc3)C3=C(CC(C)(C)CC3=O)O2)CC1 (stereo not given) | 5.01% | –
7 | CCOC(=O)C(=Cc1ccc(F)cc1)C(=O)OCC | -19% | –
8 | CCCCN(c1ccccc1)c1ncnc2c1cnn2C | -12.5% [at 11.4 µM] | –
9 | COc1ccc2c(c1)C(=NN)c1cc(OC)ccc1-2 | – | 22.4 µM (active)
10 | O=C(COc1ccc(/C=N/NC(=O)c2ccccc2)cc1)Nc1ccc([N+](=O)[O-])cc1 | -21% | –
11 | Cc1c(NC(=O)CN2CCN(c3ccccc3)CC2)c(=O)n(-c2ccccc2)n1C | 2.48% | –
12 | NS(=O)(=O)c1ccc(N=C2C(=O)Nc3ccccc32)cc1 | 2.35% [at 11.4 µM] | –
13 | CCCCOc1cc(C[C@@H]2CNC(=O)N2)ccc1OC | 4.47% | –
14 | CCOc1cc(CNCCO)cc(Br)c1OCc1ccccc1Cl | – | 4.47 µM (active)
15 | COc1ncc2nc(-c3ccccc3)c(=O)n(C)c2n1 | -1.94% | –
16 | CN(C)C(=O)CN(c1ccc2c(c1)OCO2)S(C)(=O)=O | -17.5% | –
17 | CC1CCCCN1c1cc(C#N)c(C#N)cc1[N+](=O)[O-] (stereo not given) | -1.76% | –
18 | CN(C)CCN(Cc1ccc(Cl)cc1)c1ccccn1 | – | 0.02 µM (active)
19 | COc1cccc(C2=NOC(C(=O)NCc3ccccc3)C2)c1 (stereo not given) | – | 12.6 µM (active)
20 | c1cncc(CNc2ccnc(-c3ccc4c(c3)OCO4)n2)c1 | – | 10 µM (active)
21 | CC(=O)NNc1cccc(Cl)n1 | -5.21% | –
22 | COC(=O)N1CCC2(CC1)CN(C(=O)Nc1ccccc1)C2 | -7.42% | –
23 | COc1ccc(OC)c2[nH]c(=O)c(CCNS(=O)(=O)c3ccccc3)cc12 | 7.03% | –

Row | SMILES | activity, negative = inhibition | AC50
24 | C1CCN(CC[C@@H]2CCCCN2)CC1 | -9.75% [at 11.4 µM] | –
25 | O=c1c(Cc2ccccc2)c(O)nc2n1CCS2 | 16% | –
26 | CC(C)NC(=O)N1CCC2(CC1)CCN(C(=O)c1ccncc1)CC2 | -3.15% | –
27 | Cc1cnc(CNc2ccnc(-c3ccccc3C)n2)cn1 | -8.97% | –
28 | COc1cc(/C=C(/C#N)c2nc3ccccc3[nH]2)ccc1OCC(=O)Nc1ccccc1C | -16.6% | –
29 | Cc1nc(N2CCOCC2)nc(N2CCN(c3ccccc3)CC2)c1[N+](=O)[O-] | -19.2% | –
30 | CCN(CC)CCOc1ccc(/C(=C(\Cl)c2ccccc2)c2ccccc2)cc1 | – | 5.01 µM (active)
31 | Cc1ccc(Sc2cc(Cl)nc(N)n2)cc1 | – | inactive
32 | CC[n+]1c(/C=C/Nc2ccccc2)oc2ccccc21 | – | 1.41 µM (active)
33 | Cc1[nH]nc(-c2ccc(OCc3cnn(-c4ccccc4)c3)cc2O)c1Oc1ccccc1F | – | 11.2 µM (active)
34 | Cc1nc2c(O)cccc2c(=O)[nH]1 | – | 12.6 µM (active)
35 | CN1CCC2(CC1)CCN(S(=O)(=O)c1ccccc1)CC2 | 2.59% | –
36 | O=C(NCc1ccc(F)cc1)C1CCN(S(=O)(=O)N2CCCCC2)CC1 | -7.67% | –
37 | O=c1[nH]c(=S)c2[nH]c(=O)n(-c3ccccc3)c2[nH]1 | 7.71% [at 11.4 µM] | –
38 | O=[N+]([O-])c1ccc2c(c1)S(=O)c1ccccc1-2 (stereo not given) | -5.2% [at 11.4 µM] | –
39 | O=C(c1csnn1)N1CCC2(CC1)CCN(c1ccncc1)CC2 | -18.6% | –
40 | CS(=O)(=O)N(CC(=O)Nc1cccc(F)c1)c1cccc([N+](=O)[O-])c1 | – | 0.631 µM (active)
41 | Cc1nc2cnc(Oc3ccccc3)nc2n(C)c1=O | 1.84% | –
42 | Cc1nn(C)c(Oc2cccc(Cl)c2)c1C=O | -4.06% | –
43 | COc1ccc(-n2c(=S)[nH]c3cc(C(=O)NCCCN4CCCC4=O)ccc3c2=O)cc1 | -6.32% | –
44 | Cc1ccc(OCC(=O)NNC(=O)C2CCN(c3ncccn3)CC2)cc1 | -28% | –
45 | CC(C)(C)NS(=O)(=O)c1ccc(NS(=O)(=O)c2ccc(F)cc2)cc1 | 10.1% | –
